Measurements taken from PubChem BioAssay (NCI).
About 79,000 compounds went through this panel and 15% of them were active in at least one assay; those are over-represented in the sample as a whole. Calls of active or inactive are those of the source. No stated cut-off is given here; in the data, active means growth inhibition above about 70%; inactive means the rest.

How the values were obtained:
[1] = NCI Yeast Anticancer Drug Screen. Data for the rad52 strain (AID 147);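 further: 0% = growth of vehicle-treated control cultures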; settings: S. cerevisiae rad52 mutant growth inhibition, stronger effect = higher value
In short: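 Measured: yeast growth inhibition. System: strain with a defined DNA damage repair alteration. Reference: vehicle-treated control cultures.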

[2] = NCI Yeast Anticancer Drug Screen. Data for the rad50EPP+ strain (AID 151);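 further: 0% = growth of vehicle-treated control cultures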; settings: S. cerevisiae rad50 mutant strain, stronger effect = higher value
In short: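 One strain with a rad50 alteration (rad50EPP+) was compound-treated, its growth then compared to that of vehicle controls.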

[3] = NCI Yeast Anticancer Drug Screen. Data for the mgt1 strain (AID 153); settings: S. cerevisiae mgt1 mutant growth inhibition, stronger effect = higher value
In short: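 After exposure of the mgt1 yeast mutant to compound, growth was measured and reported as inhibition compared with vehicle controls.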

[4] = NCI Yeast Anticancer Drug Screen. Data for the rad50 strain (AID 155);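 further: 0% = growth of vehicle-only cultures of the same strain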; settings: S. cerevisiae rad50 strain growth inhibition, stronger effect = higher value
In short: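 Yeast carrying a defined DNA repair defect were exposed to test compounds, and growth was compared with vehicle-treated controls to give percent inhibition.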

[5] = NCI Yeast Anticancer Drug Screen. Data for the mec2-1 strain (AID 157); settings: S. cerevisiae mec2-1 strain, stronger effect = higher value
In short: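 Test agents were screened against the mec2-1 yeast strain, with defined DNA repair or cell cycle alteration. Growth was scored as inhibition against vehicle-only controls.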

[6] = NCI Yeast Anticancer Drug Screen. Data for the rad14 strain (AID 159);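 further: 0% = growth of vehicle-treated control cultures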; settings: S. cerevisiae rad14 strain growth inhibition, stronger effect = higher value
In short: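 Yeast cells carrying a defined DNA-repair defect were exposed to compounds, and growth inhibition was calculated relative to vehicle-treated control cultures.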

[7] = NCI Yeast Anticancer Drug Screen. Data for the sgs1 mgt1 strain (AID 161);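 further: 0% = growth of cultures given vehicle only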; settings: S. cerevisiae sgs1 mgt1 strain, stronger effect = higher value
In short: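 Inhibition of yeast growth, normalised to vehicle-treated controls, is reported for a strain bearing genetic alterations in DNA damage repair.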

[8] = NCI Yeast Anticancer Drug Screen. Data for the CLN2oe strain (AID 163);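 further: 0% = growth of vehicle-only control cultures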; settings: S. cerevisiae CLN2oe strain, stronger effect = higher value
In short: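 Here, growth inhibition in a cell-cycle-altered yeast strain after compound exposure was quantified against vehicle control growth.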

[9] = NCI Yeast Anticancer Drug Screen. Data for the cln2 rad14 strain (AID 165);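 further: 0% = growth equal to vehicle treated cultures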; settings: S. cerevisiae cln2 rad14 strain, stronger effect = higher value
In short: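 Growth of compound-exposed yeast (cln2 rad14 genotype) measured and expressed as inhibition relative to vehicle.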

[10] = NCI Yeast Anticancer Drug Screen. Data for the bub3 strain (AID 167); settings: S. cerevisiae bub3 mutant strain, stronger effect = higher value
In short: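 Compounds were applied to a genetically altered yeast strain carrying a cell-cycle control defect. Growth inhibition was scored against vehicle-treated controls.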

[11] = NCI Yeast Anticancer Drug Screen. Data for the mlh1 strain (AID 171);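 further: 0% = growth of vehicle-treated control cultures of the same strain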; settings: S. cerevisiae mlh1 strain growth inhibition, stronger effect = higher value
In short: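 Here the genetically defined yeast mutant is grown with each compound, and the extent to which its growth falls below that of vehicle-exposed cells is reported.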

[12] = NCI Yeast Anticancer Drug Screen. Data for the sgs1 strain (AID 173);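 further: 0% = growth of vehicle-only control cultures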; settings: S. cerevisiae sgs1 mutant, stronger effect = higher value
In short: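 Relative growth inhibition, referenced to vehicle, was determined in a yeast strain with a defined alteration affecting DNA damage repair or cell cycle control after compound exposure.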

[13] = NCI Yeast Anticancer Drug Screen. Data for the mlh1 rad18 strain (AID 175); settings: S. cerevisiae mlh1 rad18 strain growth inhibition, stronger effect = higher value
In short: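 In this whole-cell yeast screen, a strain with altered DNA damage repair is challenged with compound, and its growth is measured against matched vehicle-treated controls.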

[14] = NCI Yeast Anticancer Drug Screen. Data for the rad18 strain (AID 177); settings: S. cerevisiae rad18 mutant growth inhibition, stronger effect = higher value
In short: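 Screen uses a yeast strain with a defined lesion in DNA damage repair; compound effect is read as loss of growth compared to untreated vehicle cultures.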

[15] = NCI Yeast Anticancer Drug Screen. Data for the wt1 strain (AID 149);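 further: 0% = growth of vehicle-treated wt1 cultures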; settings: S. cerevisiae wt1 strain (SPY 50644) growth inhibition, stronger effect = higher value
In short: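 Yeast wt1 strain exposed to compounds; growth inhibition measured relative to vehicle-treated controls.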

[16] = NCI Yeast Anticancer Drug Screen. Data for the wt2 strain (AID 169);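 further: 0% = growth of vehicle-treated yeast cultures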; settings: S. cerevisiae wt2 strain growth inhibition, stronger effect = higher value
In short: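 Genetically defined yeast strains from a DNA-repair/cell-cycle panel were used. Compound-exposed yeast growth was measured, and the inhibition was calculated relative to vehicle treatment.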

[17] = at 5.0 µM (retest, dose inferred, filed as 0.5)
[18] = at 50.0 µM (retest, dose inferred, filed as 5.0)

Measured: growth inhibition

C/C(=N\O)C1CC2C=C(C#N)C1N(Cc1ccccc1)C2 (stereo unspecified)
active: [14]; at 33.0 µM 77% | [14]; at 100.0 µM 86%
inactive: [1]; at 1.2 µM -5% | [1]; at 3.7 µM -3% | [1]; at 11.0 µM -1% | [1]; at 33.0 µM 1% | [1]; at 100.0 µM 8% | [2]; at 1.2 µM 2% | [2]; at 3.7 µM 2% | [2]; at 11.0 µM 5% | [2]; at 33.0 µM 9% | [2]; at 100.0 µM 19% | [3]; at 1.2 µM -5% | [3]; at 3.7 µM -4% | [3]; at 11.0 µM -5% | [3]; at 33.0 µM -3% | [3]; at 100.0 µM -1% | [4]; at 1.2 µM -3% | [4]; at 3.7 µM -3% | [4]; [17] -6% | [4]; at 11.0 µM 0% | [4]; at 33.0 µM 0% | [4]; [18] -1% | [4]; at 50.0 µM 8.05% | [4]; at 100.0 µM 5% | [5]; at 1.2 µM 0% | [5]; at 3.7 µM 3% | [5]; [17] -16% | [5]; at 11.0 µM 4% | [5]; at 33.0 µM 4% | [5]; [18] -13% | [5]; at 50.0 µM 7.3% | [5]; at 100.0 µM 0% | [6]; at 1.2 µM -3% | [6]; at 3.7 µM -1% | [6]; at 11.0 µM 2% | [6]; at 33.0 µM 1% | [6]; at 100.0 µM 7% | [7]; [17] -10% | [7]; [18] 24% | [7]; at 50.0 µM 3.75% | [8]; at 1.2 µM -5% | [8]; at 3.7 µM -14% | [8]; at 11.0 µM -7% | [8]; at 33.0 µM -2% | [8]; at 100.0 µM -2% | [9]; [17] -1% | [9]; [18] 8% | [9]; at 50.0 µM 11.3% | [10]; at 1.2 µM -4% | [10]; at 3.7 µM -5% | [10]; [17] -3% | [10]; at 11.0 µM -3% | [10]; at 33.0 µM -2% | [10]; [18] 13% | [10]; at 50.0 µM 10.7% | [10]; at 100.0 µM -5% | [11]; at 1.2 µM -3% | [11]; at 3.7 µM 0% | [11]; at 11.0 µM 0% | [11]; at 33.0 µM 0% | [11]; at 100.0 µM 0% | [12]; at 1.2 µM 1% | [12]; at 3.7 µM 1% | [12]; at 11.0 µM 4% | [12]; at 33.0 µM 9% | [12]; at 100.0 µM 17% | [13]; [17] 0% | [13]; [18] 62% | [13]; at 50.0 µM 9% | [14]; at 1.2 µM 5% | [14]; at 3.7 µM 13% | [14]; at 11.0 µM 40%

CCN(CC)CCN1C(=O)c2cccc3cc(OC)cc(c23)C1=O
inactive: [1]; at 1.2 µM 8% | [1]; at 3.7 µM 48% | [15]; at 1.2 µM -5% | [15]; at 3.7 µM 1% | [15]; at 11.0 µM -3% | [15]; at 33.0 µM -7% | [15]; at 100.0 µM -1% | [3]; at 1.2 µM -10% | [3]; at 3.7 µM -12% | [3]; at 11.0 µM -10% | [3]; at 33.0 µM -4% | [3]; at 100.0 µM 1% | [4]; at 1.2 µM 4% | [4]; at 3.7 µM 43% | [4]; [17] 31% | [5]; at 1.2 µM -10% | [5]; at 3.7 µM -3% | [5]; [17] 5% | [5]; at 11.0 µM -12% | [5]; at 33.0 µM -14% | [5]; [18] 19% | [5]; at 50.0 µM 1.45% | [5]; at 100.0 µM 16% | [6]; at 1.2 µM -10% | [6]; at 3.7 µM 1% | [6]; at 11.0 µM -9% | [6]; at 33.0 µM -6% | [6]; at 100.0 µM 3% | [7]; [17] 13% | [7]; [18] 27% | [7]; at 50.0 µM -4.05% | [8]; at 1.2 µM 2% | [8]; at 3.7 µM -4% | [8]; at 11.0 µM 5% | [8]; at 33.0 µM 7% | [8]; at 100.0 µM 24% | [9]; [17] 27% | [9]; [18] 18% | [9]; at 50.0 µM -3.8% | [10]; at 1.2 µM -9% | [10]; at 3.7 µM -3% | [10]; [17] 11% | [10]; at 11.0 µM -7% | [10]; at 33.0 µM 1% | [10]; [18] 15% | [10]; at 50.0 µM -22.1% | [10]; at 100.0 µM 11% | [16]; at 1.2 µM -23% | [16]; at 3.7 µM -3% | [16]; at 11.0 µM -38% | [16]; at 33.0 µM -35% | [16]; at 100.0 µM 13% | [12]; at 1.2 µM -4% | [12]; at 3.7 µM 40% | [12]; at 11.0 µM 42% | [12]; at 33.0 µM 36% | [12]; at 100.0 µM 42% | [13]; [17] 12% | [13]; [18] 36% | [13]; at 50.0 µM -14.2% | [14]; at 1.2 µM 7% | [14]; at 3.7 µM -2% | [14]; at 11.0 µM -13% | [14]; at 33.0 µM -12% | [14]; at 100.0 µM 12%
active: [1]; at 11.0 µM 72% | [1]; at 33.0 µM 91% | [1]; at 100.0 µM 93% | [4]; at 11.0 µM 74% | [4]; at 33.0 µM 90% | [4]; [18] 94% | [4]; at 50.0 µM 79.6% | [4]; at 100.0 µM 93%
